# Experimental data: PubChem BioAssay (EPA / NIEHS)
# Inconclusive results are not listed. Activity calls are given as the source filed them. How the source made its calls: active means hit-call score of the fitted dose curve at least 0.9, where 1 is the maximum; inconclusive means response in the unintended direction; inactive means score below 0.9.
# Read-out: alkyl and aryl transferase (GSTA2), GSTA2 (gene 2939)
# Experiment: CLD_GSTA2_6hr: CellzDirect (CLD) Gene Expression Assay for alkyl and aryl transferase (GSTA2) at 6 hours (AID 2283666)
# Protocol: CLD_6hr is a cell-based, multiplexed-readout assay that uses hepatocyte, a human liver primary cell, with measurements taken at 6 hours after chemical dosing in a 96-well plate.CLD_GSTA2_6hr is one of 16 assay component(s) measured or calculated from the CLD_6hr assay. It is designed to make measurements of mRNA induction, a form of inducible reporter, as detected with chemiluminescence signals by Quantitative Nuclease Protection Assay (qNPA) technology.Data from the assay component CLD_GSTA2_6hr was analyzed at the endpoint, CLD_GSTA2_6hr, in the positive analysis fitting direction relative to DMSO as the negative control and baseline of activity. Using a type of inducible reporter, gain-of-signal activity can be used to understand changes in the reporter gene as they relate to the gene GSTA2. Furthermore, this assay endpoint can be referred to as a primary readout. To generalize the intended target to other relatable targets, this assay endpoint is annotated to the transferase intended target family, where subfamily is alkyl and aryl transferase.
# Human hepatocyte cultures were treated daily for two consecutive days with fresh dosing solutions containing appropriate concentrations of the 320 ToxCast chemicals (chemical identities were blinded to CellzDirect and other ToxCast collaborators), vehicle control (0.2% DMSO), and positive control inducers as summarized in Table 1. Due to the large number of treatment groups and chemicals examined, the ToxCast chemicals were divided into two groups (spanning two independent cultures of hepatocytes from separate donor preparations (Hu778: ToxCast plates 1 and 2; Hu776: ToxCast plates 3 and 4). Each preparation of human hepatocyte cultures was treated with respective vehicle control, medium only control, set of six positive controls/reference chemicals for the five hepatic receptor pathways, and a subset of eight of the ToxCast chemicals (indoxacarb, pyrithiobac-sodium, norflurazon, cyhalofop-butyl, methomyl, thiram, acetochlor, and propiconazole). These replicate data, coupled with internal replicates designed within the blinded ToxCast chemical library, provided additional data to evaluate interindividual differences between hepatocyte preparations and their potential impact on chemical profiles.Cell morphology and integrity were evaluated using phase-contrast microscopy as an indicator of hepatocyte cell health (Tyson & Green, 1987). Cultures for each treatment group (i.e., media, vehicle [0.2% DMSO], positive control inducers [multiple concentrations], and the ToxCast chemicals [multiple concentrations]) were observed and cell morphology was assessed relative to vehicle control cultures at each harvest time point (0, 6, 24, or 48 h). […] Images were evaluated at the conclusion of the study to assess changes in cell integrity and account for the effects of chemical exposure on uncharacteristic changes in concentration-dependent gene expression profiles. The results from these determinations of apparent cytotoxicity were annotated (yes/no) alongside the corresponding qNPA data for reference.At the conclusion of each treatment period, hepatocyte cultures (96-well) were washed with 1 volume of HBSS, lysed by addition of 25 ul ArrayPlate lysis buffer (HTG, Tucson, AZ), and 70 ul/well of Denaturation Oil, denatured by incubation at 95C for 10 min, and frozen at approximately -70C until analysis by nuclease protection assay (qNPA) (Roberts et al., 2007). For qNPA analysis, cell lysates were thawed at 50C for approximately 30 min, qNPA probes were added, and samples were incubated at 95C for 10 min to begin the detection process by denaturing the target RNA, dissociating the duplexes and secondary structure hybridization. At the conclusion of the hybridization period, S1 nuclease reagent was added to each sample to digest all nonprotected nucleotides at 50C for 60-90 min. […]
row,Compound,outcome
1,Cc1cnc(C2=NC(C)(C(C)C)C(=O)N2)c(C(=O)O)c1 (stereo not given),inactive
2,CC1(C)CON(Cc2ccccc2Cl)C1=O,inactive
3,COP(=S)(OC)Oc1ccc([N+](=O)[O-])c(C)c1,inactive
4,CC(C)N1C(=O)c2ccccc2NS1(=O)=O,inactive
5,CC(C)N1C(=O)N(c2ccccc2)CSC1=NC(C)(C)C,inactive
6,CN=C=S,inactive
7,Nc1c(Cl)c(Cl)nc(C(=O)O)c1Cl,inactive
8,CC(C)C1(C)N=C(c2ncccc2C(=O)O)NC1=O (stereo not given),inactive
9,COCC(=O)N(c1c(C)cccc1C)C(C)C(=O)OC (stereo not given),inactive
10,CSC(=O)c1c(C(F)F)nc(C(F)(F)F)c(C(=O)SC)c1CC(C)C,inactive
11,COC(=O)N(C(=O)N1CO[C@@]2(C(=O)OC)Cc3cc(Cl)ccc3C2=N1)c1ccc(OC(F)(F)F)cc1,inactive
12,CC1(C)CCC(=Cc2ccc(Cl)cc2)C1(O)Cn1cncn1 (stereo not given),inactive
13,COC(=O)NS(=O)(=O)c1ccc(N)cc1,inactive
14,CNC(=O)N(C)c1nnc(C(C)(C)C)s1,inactive
15,C=C(C)CN(CC)c1c([N+](=O)[O-])cc(C(F)(F)F)cc1[N+](=O)[O-],inactive
16,N#Cc1c(Cl)cccc1Cl,inactive
17,O=C1C2CC=CCC2C(=O)N1SC(Cl)(Cl)Cl (stereo not given),inactive
18,C=CCOC(=O)C(C)(C)OC(=O)c1cc(-n2c(=O)cc(C(F)(F)F)n(C)c2=O)ccc1Cl,inactive
19,Cc1ccc(N=CN(C)C=Nc2ccc(C)cc2C)c(C)c1,inactive
20,CCOc1nc(C(Cl)(Cl)Cl)ns1,inactive

row,Compound,outcome
1,CCNC(=O)NC(=O)C(C#N)=NOC,inactive
2,CC(C)(C)C(=O)C(Oc1ccc(Cl)cc1)n1cncn1 (stereo not given),inactive
3,CCOP(=O)(OCC)Oc1nc(Cl)c(Cl)cc1Cl,inactive
4,COCC(C)N(C(=O)CCl)c1c(C)csc1C (stereo not given),inactive
5,CCOP(=S)(OCC)Oc1nc(Cl)n(C(C)C)n1,inactive
6,CC1(C)C(C=C(Cl)Cl)C1C(=O)OC(C#N)c1cccc(Oc2ccccc2)c1 (stereo not given),inactive
7,O=P(O)(O)CCCl,inactive
8,Clc1cccc(C(Cl)(Cl)Cl)n1,inactive
9,N#CN=C1SCCN1Cc1ccc(Cl)nc1,inactive
10,COc1cc(Cl)c(OC)cc1Cl,inactive
11,COC(=O)c1c(C(F)F)nc(C(F)(F)F)c(C2=NCCS2)c1CC(C)C,inactive
12,COP(=S)(OC)SCn1nnc2ccccc2c1=O,inactive
13,CS(=O)(=O)c1ccc(C(=O)C2C(=O)CCCC2=O)c([N+](=O)[O-])c1,inactive
14,Cc1nc(N(C)C)nc(OC(=O)N(C)C)c1C,inactive
15,CCNP(=S)(OC)O/C(C)=C/C(=O)OC(C)C (stereo not given),inactive
16,O=c1n(Cl)c(=O)n(Cl)c(=O)n1Cl,inactive
17,CC(C)Oc1cccc(NC(=O)c2ccccc2C(F)(F)F)c1,inactive
18,CCOc1cc(C(C)(C)C)ccc1C1COC(c2c(F)cccc2F)=N1 (stereo not given),inactive
19,CO/N=C(/C1=NOCCO1)c1ccccc1Oc1ncnc(Oc2ccccc2Cl)c1F,inactive
20,CCCN(CC)CC1COC2(CCC(C(C)(C)C)CC2)O1 (stereo not given),inactive
